Inhibition data for 106 compounds are collected here from PubChem BioAssay AID488841 (Sanford-Burnham Center for Chemical Genomics, 2010).

In general, inhibition refers to the relative decrease from the control value, in per cent.

Out of some 1,400 compounds screened, about 380 (27%) were called active. The list shows a part of the results. Values without a mark were called inactive.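 How the source made its calls: active means mean inhibition above 50% across duplicate retests at 10 µM; inactive means the rest.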

A short description of the assay: inhibition of NALP1/ASC/caspase-1 reporter signal in yeast, confirmation, NALP1 inhibitor project, S. cerevisiae, luminescence, single concentration (AID 488841).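 Further: plate controls were DMSO in galactose medium for no effect and cells in plain SD medium for full effect.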 Particulars: S. cerevisiae NALP1/ASC/Caspase-1 reporter, beta-gal luminescence; at 10 µM; active compounds read high.
Turning to `Nc1nc(-c2ccco2)nn1S(=O)(=O)c1ccccc1`, the inhibition was 23.4%. For the compound `COc1cc(C)ccc1OCCOCCOc1ccc([N+](=O)[O-])cc1`, the inhibition is 53.3% (active). Turning to `COc1ccc(CNCCSc2nnnn2C)cc1OC`, the inhibition was 49%. In the case of `C/C(=N\NC(=O)Nc1ccccc1)c1ccccc1` it was 47.1%; in that of `Cc1[nH][nH]c(=O)c1C(c1ccc(-c2ccc(Cl)c(Cl)c2)o1)c1c(C)[nH][nH]c1=O`, 24.6%.

Consider `O=S(=O)(Nc1cc(Sc2cccc3cccnc23)c(O)c2ccccc12)c1ccc(F)cc1`, for which the inhibition was 56.7% (active). In the case of `COC(=O)c1cc(=O)n(-c2ccccc2)c(=Nc2ccccc2)s1` it was 49.4%; in that of `COc1cc(/C=N/n2cnnc2)ccc1OCc1ccc(C)cc1`, 50.9% (active); in that of `CC(C)Oc1ccc(NC(=O)CCC(=O)O)cc1`, 21.6%.

On to `Cc1ccc2nc(NC(=O)c3ccc4ncsc4c3)sc2c1`, for which the inhibition is 30.2%. Then `Cc1ccc(C)c(NC(=O)c2ccc(OC(=O)c3ccco3)cc2)c1`, with 36.8%; and `Cc1ccc(C(=O)NCc2ccco2)cc1S(=O)(=O)Nc1cccc(Cl)c1`, with 25.1%; and `O=C(/C=C/c1ccccc1)/C=C/c1ccccc1`, with 47.8%. `CCOC(=O)n1c(=O)n(Cc2ccccc2)c2ccccc21`: the inhibition is 25.8%. In the case of `CCOC(=O)c1cccnc1SCC(=O)NCc1ccccc1`, the inhibition was 41.5%.

As for `O=C(/C=C/c1cccc([N+](=O)[O-])c1)c1ccco1`, the inhibition was 38.9%.

Regarding `Cc1noc(C)c1S(=O)(=O)N1CCC(C(=O)N2CCC(N3CCCCC3)CC2)CC1`, the inhibition is 22.1%. For the compound `COC(=O)Nc1sc2nc(C)cc(C)c2c1-n1cccc1`, the inhibition was 54% (active). As to `COC(=O)c1ccc(NC(=O)c2ccccc2N(C)S(=O)(=O)c2ccccc2)cc1`, the inhibition is 37%. For `Cc1cc(Cl)c(OCCOCCN2CCC(C)CC2)c(Br)c1`, the inhibition is 44.9%.

Turning to `CC1CCC2C(=O)N(c3ccc(C(=O)Oc4cccc5cccnc45)cc3)C(=O)C2C1` (stereo unspecified), the inhibition is 31.1%. Turning to `Cc1ccc(C(=O)c2c(NC(=O)c3ccncc3)sc3c2CCCC3)cc1`, the inhibition is 51% (active). As for `COc1cc2c(cc1NC(=S)Nc1ccccc1C)oc1ccccc12`, the inhibition is 26.9%. With `COc1ccc2nc3oc(C(=O)Nc4ccc(OC)c(OC)c4)cc3cc2c1`, the inhibition was 23.6%.

On to `CCCCN(Cc1ccccc1)C(=O)C1CCN(Cc2sccc2C)CC1`, for which the inhibition is 40.8%. `Cc1cc(N2C(=O)C=CC2=O)c([N+](=O)[O-])cc1C`: the inhibition was 41.7%. In the case of `CNc1nc(SCc2ccc(C)cc2)nc2c1CCCC2` it was 98.8% (active); in that of `O=C(Cc1coc2cc3c(cc12)CCC3)NCC1(N2CCCCC2)CCCCC1`, 22.9%. With `CC(C)(C)n1nc(-c2ccc(F)cc2)c2c(N)ncnc21`, the inhibition was 91.7% (active). In the case of `COc1ccccc1OCCCCN1CCN(c2ccccc2OC)CC1`, the inhibition is 17.7%. As to `COc1ccc(CCNC(=O)CN2CCC(C)CC2)cc1OC`, the inhibition was 22.5%. Consider `N#CC(C#N)=C(Nc1ccc(F)cc1)SCc1cccc(Br)c1`, for which the inhibition is 50.1% (active). In the case of `Cc1ccc(C(C)C)cc1OCCN1CCCC1`, the inhibition was 40.4%.

With `COc1ccc(N2C(=O)C3[C@@H](C2=O)C2(Cl)C(Cl)=C(Cl)C3(Cl)C2(OC)OC)cc1` (stereo partly specified), the inhibition was 42%. Regarding `O=C(NCc1ccco1)c1cnn2c1NC(c1ccc(Br)cc1)CC2C(F)(F)F` (stereo unspecified), the inhibition was 50.6% (active).

With `O=C(CCN1CCc2ccccc2C(c2ccccc2)C1)c1ccc2c(c1)OCCO2` (stereo unspecified), the inhibition is 30%. Then `O=C(N1CCN(c2ccccn2)CC1)C(Cl)(Cl)Cl`, with 60.1% (active); and `C/C(=N/N=C1\SCC(=O)N1c1ccccc1)c1ccc(C)cc1`, with 28.1%; and `CC(C)c1nc(SCC(=O)Nc2ccc3c(c2)OCCO3)n[nH]1`, with 19.3%.

Turning to `CC1CCN(CCOc2ccc(OCc3ccccc3)cc2)CC1`, the inhibition was 48.1%. Then `CCOCCCNCc1ccc(OCc2ccccc2Cl)cc1`, with 49.2%; and `CCCCCCOc1ccc(/C(C)=N/NC2=NCCN2)cc1`, with 51.5% (active). For the compound `CCC(=O)Nc1cccc(-c2nc3ccccc3o2)c1`, the inhibition is 69.3% (active). With `CC1CCc2nc3sc4c(c3c(N)c2C1)CCCC4` (stereo unspecified), the inhibition is 56.2% (active). `Cc1cc2ncn(/N=C/c3ccc([N+](=O)[O-])s3)c2cc1C`: the inhibition was 65.3% (active). Turning to `CS(=O)(=O)N(CC(=O)Nc1ccccc1Sc1ccccc1)C1CCCCC1`, the inhibition is -0.35%.

Consider `Cc1cc(N2CCOCC2)n2ncc(-c3ccccc3)c2n1`, for which the inhibition was 46.7%.

Regarding `CCOc1ccc(OCCSc2nc3ccccc3o2)cc1`, the inhibition was 42.4%. For `CSc1cc(N2CCOCC2)nc(-c2ccccc2Cl)n1`, the inhibition was 72% (active).

For the compound `C=CCc1ccc(OCCCOc2ccc(C)cc2OC)c(OC)c1`, the inhibition is 30.9%. On to `CCCOc1ccc(OCCSc2ncccn2)cc1`, for which the inhibition is 39.4%.

For `CCOC(=O)C1=C(O)c2ccccc2C(=O)/C1=C\c1ccc(C)cc1`, the inhibition was 30.2%. As to `CC(C)CC(=O)/C(=C\c1ccc(Cl)cc1Cl)n1cncn1`, the inhibition is 100% (active).

With `CN(CC(=O)NC(=O)NCc1ccccc1)Cc1cccc(Cl)c1Cl`, the inhibition was 32.5%.

Regarding `O=C1C=CC(=O)N1CCNc1ncc(C(F)(F)F)cc1Cl`, the inhibition was 46.6%. In the case of `CCOC(=O)c1c(NC2OC(=O)c3c2ccc(OC)c3OC)sc(C(=O)OC(C)(C)C)c1C` (stereo unspecified), the inhibition is 57.5% (active). Then `COC(=O)C(CCSC)NC(=O)Cn1ncc2c(=O)oc3ccccc3c21` (stereo unspecified), with 35.1%; and `O=C(CSc1ncn[nH]1)NC12CC3CC(CC(C3)C1)C2`, with 22.3%; and `C/C(=N\NC(=O)c1csc(C)c1C)c1ccc(Cl)s1`, with 40.9%. As to `COc1ccc(/C=C2\COc3ccccc3C2=O)cc1OC`, the inhibition is 72.8% (active). On to `CSc1ccc(/C=C/C(=O)c2ccc(NC(C)=O)cc2)cc1`, for which the inhibition is 51% (active). Then `CC(=O)/C=C/n1c(=S)oc2ccccc21`, with 6.85%; and `COc1ccc(C)cc1NC(=O)c1ccc(OC(F)F)cc1`, with 59.4% (active); and `COC(=O)/C=C/C(=O)Nc1cccc(C(F)(F)F)c1`, with 56.3% (active). Consider `O=C1C=CC(=O)N1CCCCCCN1C(=O)C=CC1=O`, for which the inhibition is 73.3% (active).

As to `O=C(NCC1CCCO1)C(c1cccs1)N(Cc1cccs1)C(=O)Cn1nnc(-c2cccs2)n1` (stereo unspecified), the inhibition is 28.1%. `Cc1ccccc1OCC(=O)Nc1cccc(N(C)S(C)(=O)=O)c1`: the inhibition is 18.4%. Then `O=S(=O)(Nc1ccc(Oc2ncccn2)c(Cl)c1)c1ccc(F)cc1`, with 23%; and `O=C1CSC(=S)N1c1cccc(O)c1`, with 99% (active); and `Cc1cc(C(=O)COC(=O)c2ccc[nH]c2=O)c(C)n1-c1ccc(F)cc1`, with 39%. As to `CC(C)(C)C1=CC(=O)C(=O)C(C(C)(C)C)=C1`, the inhibition was 20%. Consider `CC(C)N1CCC2(CC1)N=C(c1ccc3c(c1)OCO3)CC(c1cc(Cl)ccc1O)N2` (stereo unspecified), for which the inhibition was 62.8% (active). `Cc1ccc(Sc2nnc(Cc3ccccc3)c3ccccc23)cc1`: the inhibition was 38.2%.

For `CCn1c(C(=O)N2CCc3ccccc3C2)cc2oc3ccccc3c21`, the inhibition was 32.4%. As to `CSc1ccc(C(=O)C2CCCN(C(=O)c3ccc4c(c3)no[n+]4[O-])C2)cc1` (stereo unspecified), the inhibition is 18.6%.

On to `CCOC(=O)c1ccccc1NC(=O)COc1cc(=O)n(CC)c2ccccc12`, for which the inhibition was 8%. With `O=C(COc1ccc(Cl)cc1)Nc1ccc2c(c1)CCC2`, the inhibition is 39.6%.

Consider `C/C(=N/NC(=O)c1nnn(-c2nonc2N)c1COc1ccccc1)c1ccc(O)cc1`, for which the inhibition was 22.6%. Turning to `O=C(CSCc1ccc(F)cc1)NCc1ccco1`, the inhibition was 35.4%. Consider `O=C(Nc1ccc(Nc2ccccc2)cc1)C(Cl)Cl`, for which the inhibition is 78.8% (active).

Regarding `CCCCNC(=O)COC(=O)c1ccc(Cl)c(S(N)(=O)=O)c1`, the inhibition is 25.9%. Then `CCCCCCCCCCCCCCCC[n+]1ccc(/C=N/O)cc1`, with 82% (active); and `Cc1ccc(S(=O)(=O)NC2=NCN(CCOC(=O)c3ccc([N+](=O)[O-])cc3)CN2)cc1`, with 22.2%. For the compound `Cc1cccc(NCc2nc3ccccc3n2C)c1`, the inhibition is 66% (active). `CCN1CCN(Cc2cccc(Oc3ccccc3)c2)CC1`: the inhibition was 34.3%.

Turning to `CS(=O)(=O)c1nc(-c2ccco2)cc(C(F)(F)F)n1`, the inhibition is 81.3% (active). Regarding `COc1cc(/C=C/C(=O)c2ccc(Cl)s2)cc(OC)c1O`, the inhibition was 50.9% (active). As to `CCCCCCC(=O)N(O)C1CC(=O)N(Cc2ccccc2)C1=O` (stereo unspecified), the inhibition was 15.2%.

Regarding `O=C1c2ccccc2C(=O)c2cc(NC(=O)C3CC3)ccc21`, the inhibition was 44%. Then `O=C(/C=C/c1ccccn1)c1ccc(Br)cc1O`, with 67.5% (active); and `O=C(CN1CCOCC1)Nc1ccccc1Sc1ccc(Cl)cc1`, with 32.2%. Consider `O=C(CC1Sc2ncnn2C1=O)Nc1ccc(Br)cc1` (stereo unspecified), for which the inhibition was 41.1%. With `Cc1cc(/C=C2/SC(=S)N(c3ccc([N+](=O)[O-])cc3)C2=O)c(C)n1-c1cccnc1`, the inhibition is 34.9%. In the case of `CNc1ccccc(-c2ccc3ccccc3n2)c1=O` it was 24.8%; in that of `COC(=O)N/N=C/c1ccc(-c2cccc(Cl)c2)o1`, 68.8% (active); in that of `O=C(Cn1cccc(C(F)(F)F)c1=O)c1ccc(Cl)cc1`, 22%. Take `CCCCC(=O)Nc1ccc(C(=O)NNC(=S)NC(=O)c2ccco2)cc1`: the inhibition is 42.2%. With `CC(C)C(C)NC(=O)COc1ccc(S(=O)(=O)N2CCOCC2)cc1[N+](=O)[O-]` (stereo unspecified), the inhibition is 10.1%.

In the case of `S=C(NCCCc1ccccc1)Nc1ccc(Cl)cc1`, the inhibition was 86.3% (active).

Consider `Cc1c(Cl)cccc1NC(=O)c1cccc(OC(F)F)c1`, for which the inhibition was 53% (active). In the case of `COc1cc2ccccc2c2c1CCCC2=O` it was 27.6%; in that of `COc1ccc(CNc2cccc(F)c2)cc1Br`, 62% (active); in that of `COC(=O)c1ccccc1NC(=O)C1CCN(C(=O)c2cc(OC)cc(OC)c2)CC1`, 20.4%. In the case of `CS(=O)(=O)N(Cc1ccccc1)c1ccc(C(=O)Nc2cccnc2)cc1` it was 19.7%. Turning to `Clc1ccc(CO/N=C2\CCCc3nonc32)c(Cl)c1`, the inhibition was 44.9%. With `O=C(Cn1nnc2ccccc21)OCC(=O)c1ccc(Cl)cc1`, the inhibition is 40.5%.
